Shiga toxin inh: blocks Shiga toxin action in Vero cells. Vero cells, Shiga toxin protein synthesis inhibition reporter. inhibition, % at 38.7 µM. 290,000 compounds, 9.2% hits. AID 2315; in the data active = inhibition mostly above about 28%, no sharp cut-off; inactive = mostly below about 43%; also: 0% is about no effect
NS1 function inh: influenza NS1 inhibition; 270,000 compounds, 0.4% hits; Potency, µM (top dose mostly 46.1 µM), inactives show top-dose activity, positive = more growth; AID 2326; also: potency is read from the fitted curve at half-maximal effect; actives are rising curves; nearly all actives have a fitted effect of over 50% in size
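S. cerevisiae expressing influenza A NS1, grown in glucose, washed, then diluted 1:100 into pH 6.0 -URA galactose medium with 23 nl compound. Growth recovery read as OD600; NS1-free strain serves as control.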
SARS PLP yeast: inhibitors of SARS-CoV papain-like protease in yeast; 330,000 compounds, 0.19% hits; Potency, µM (top dose mostly 32.9 µM), for the others: top-dose activity, positive = growth rescue, usual class: activators; S. cerevisiae expressing SARS-CoV PLpro, growth rescue; AID 485353; also: potency is read from the fitted curve at half-maximal effect; 0% is about no effect; nearly all actives have a fitted effect of over 55% in size
Cycloheximide cs: counter-screen for Shiga toxin inhibitors: cycloheximide protein synthesis inhibition. cell reporter, cycloheximide protein synthesis inhibition counterscreen. max response, %. 300,000 compounds, 12% hits. AID 2314; in the data active = max response mostly above about 13%, no sharp cut-off; inactive = mostly below about 14%; also: read at 38.3 µM for the half of the compounds with a filed dose; 0% is about no effect
Pf growth 48h: P. falciparum growth inhibition at 48 hours (one generation). AID 504832. 310,000 compounds, 5.9% hits. Potency, µM (doses to about 28.7 µM), for inactives: top-dose activity change, negative = inhibition, usual class: inhibitors. P. falciparum luciferase growth in erythrocytes, 48 h; active = well fitted inhibition curve with a large enough effect; inconclusive = small, poorly fitted or top-dose-only effect, or another doubt; inactive = no such curve, though single readings can be large or run the other way; also: potency is read from the fitted curve at half-maximal effect; % is scaled to controls: 0 for no effect and ±100 for the full control effect
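Compounds are pin-transferred into medium, infected erythrocytes (2% hematocrit, 0.1% parasitemia final) are added, and plates sit one parasite generation at 37 C in 5% CO2. Detection reagent is then added and luminescence measured.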
Pf growth 96h: inhibits malaria parasite growth, 96 h. P. falciparum luciferase reporter growth, 96 h. Potency, µM (titrated, usually from 28.7 µM), inactives show top-dose activity change, negative = inhibition, usual class: inhibitors. 320,000 compounds, 6.9% hits. AID 504834; active = well fitted inhibition curve with a large enough effect; inconclusive = small, poorly fitted or top-dose-only effect, or another doubt; inactive = no such curve, though single readings can be large or run the other way; also: potency is read from the fitted curve at half-maximal effect; % is scaled to controls: 0 for no effect and ±100 for the full control effect
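P. falciparum expressing integrated firefly luciferase, in erythrocytes at 2% hematocrit, 0.05% parasitemia, incubated with compounds 96 h at 37 C, 5% CO2. Growth inhibition read as loss of luminescence; two-generation exposure targets delayed-death apicoplast inhibitors.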
* hit, by the source's call; [ ] = another dose, or the depositor's remark. Sampled rows, rich in hits. Any-hit rate of the full collection: about 21%. Unless noted, calls follow the shape of the full dose curve.

What do the screens show for `COc1ccc(/C=C/C(=O)OCC(=O)NCCc2ccccc2)c(OC)c1`?
SARS PLP yeast: -27.5%

How did ClC(=Nc1cccc2ccccc12)N(c1ccccc1)c1ccccc1 do in these assays?
NS1 function inh: -7.2%

What do the screens show for `C=C[C@@]1(C)CC[C@H]2C(=CC[C@@H]3[C@]2(C)CCC[C@@]3(C)C(=O)O)C1`?
Shiga toxin inh: -10.2; Cycloheximide cs: -3.9

What do the screens show for `CCOC(=O)c1ccc2c(c1)N(CC(=O)N1CCCC1)C(=O)C(C)(C)O2`?
Shiga toxin inh: -44.3; NS1 function inh: -2.7%; SARS PLP yeast: -2.2%; Cycloheximide cs: -8.4; Pf growth 48h: -7.5%; Pf growth 96h: 7.7%

How did CC(NC(=O)c1ccccc1)C(=O)N/N=C/c1ccc(O)cc1 (stereo not drawn) do in these assays?
Shiga toxin inh: 9.0; SARS PLP yeast: 1.1%; Cycloheximide cs: 2.5; Pf growth 48h: -14.2%; Pf growth 96h: inconclusive

Results for COc1ccc(Br)cc1CNC(=O)C1CCCN(c2nc3ccccc3o2)C1 (stereo not drawn) ?
Shiga toxin inh: -6.3; NS1 function inh: 1.8%; SARS PLP yeast: 1.0%; Cycloheximide cs: -5.0; Pf growth 48h: 4.3%; Pf growth 96h: 5.86µM*

How did Cc1ccc(C)c(S(=O)(=O)NCCN2CCOCC2)c1 do in these assays?
Shiga toxin inh: -0.5; NS1 function inh: 1.8%; SARS PLP yeast: 1.0%; Cycloheximide cs: -1.2; Pf growth 48h: 10.3%; Pf growth 96h: 38.0%

Results for COCCNC(=O)Cn1cnc2c(cnn2-c2ccc(OC)cc2)c1=O ?
Shiga toxin inh: -3.7; NS1 function inh: 0.6%; SARS PLP yeast: -2.6%; Cycloheximide cs: -8.0; Pf growth 48h: -8.6%[0.00184 µM]; Pf growth 96h: inconclusive

How did Cc1cccc(-n2ncc3c(N4CCC(C)CC4)ncnc32)c1 do in these assays?
Shiga toxin inh: 94.7*; NS1 function inh: -13.5%; SARS PLP yeast: -33.3%; Cycloheximide cs: 68.1*; Pf growth 96h: 80.5%

How did CCC(=O)c1ccccc1OCCCn1cncn1 do in these assays?
Shiga toxin inh: -10.4; NS1 function inh: -1.7%; SARS PLP yeast: 0.2%; Cycloheximide cs: -2.2; Pf growth 48h: 17.5%

How did CSc1nc2cc(Oc3cccc(Cl)c3Cl)c(Cl)cc2[nH]1 do in these assays?
Shiga toxin inh: -7.5; SARS PLP yeast: -27.8%; Cycloheximide cs: 10.1; Pf growth 48h: 6.75µM*; Pf growth 96h: 12µM*

How did Cc1cccc(C)c1-n1c(C)cc(/C=N/NC(N)=S)c1C do in these assays?
Shiga toxin inh: -3.8; NS1 function inh: -48.3%; SARS PLP yeast: 10µM*; Cycloheximide cs: -1.7; Pf growth 96h: inconclusive

How did Cc1cccc(N(C(=O)Cn2nnc3ccccc32)C(C(=O)NCc2ccco2)c2ccncc2)c1C (stereo not drawn) do in these assays?
Shiga toxin inh: -7.6; NS1 function inh: -13.5%; SARS PLP yeast: 1.1%; Cycloheximide cs: -1.4; Pf growth 48h: inconclusive

Results for Cc1c(C)c2c(c(C)c1O)CCC(C)(COc1ccc(CC3SC(=O)NC3=O)cc1)O2 (stereo not drawn) ?
Shiga toxin inh: -9.0; Cycloheximide cs: 11.4; Pf growth 48h: inconclusive; Pf growth 96h: 6.01µM*

How did Clc1ccc(CNc2ccc3nnc(-c4ccccc4)n3n2)cc1 do in these assays?
Shiga toxin inh: -10.2; NS1 function inh: -10.8%; SARS PLP yeast: -2.1%; Cycloheximide cs: -0.9; Pf growth 48h: inconclusive; Pf growth 96h: 57.1%

What do the screens show for `CN(C)C(=O)C1C2NC(=S)N(c3ccccc3)C1(C)Oc1ccccc12` (stereo not drawn)?
Shiga toxin inh: 1.6; SARS PLP yeast: -2.2%; Cycloheximide cs: 10.2; Pf growth 48h: 6.5%; Pf growth 96h: inconclusive

Results for Cc1ccc(Sc2cc(C)nc(-c3ccccn3)n2)cc1 ?
Shiga toxin inh: 46.4; NS1 function inh: -99.0%; SARS PLP yeast: -14.8%; Cycloheximide cs: 30.8*; Pf growth 48h: inconclusive; Pf growth 96h: inconclusive

Results for Cc1c(C(=O)N2CCN(c3ccccc3)CC2)oc2c(F)cccc12 ?
Shiga toxin inh: 45.5; NS1 function inh: -9.4%; SARS PLP yeast: -14.2%; Cycloheximide cs: 32.3*; Pf growth 48h: -0.6%; Pf growth 96h: inconclusive

How did c1ccc(CCNc2ccnc3cc4ccccc4cc23)cc1 do in these assays?
Shiga toxin inh: -26.2; SARS PLP yeast: -0.1%; Cycloheximide cs: -12.5; Pf growth 48h: 0.522µM*; Pf growth 96h: 49.1%

How did CN(C)S(=O)(=O)c1cccc(COC(=O)c2cnccn2)c1 do in these assays?
Shiga toxin inh: -6.0; NS1 function inh: 5.6%; SARS PLP yeast: 1.0%; Cycloheximide cs: -2.1; Pf growth 48h: 6.1%; Pf growth 96h: 16.2%

How did CCC/C=C1/CCCOC(C(=O)NCc2ccc(C)o2)(C(F)(F)F)C1 (stereo not drawn) do in these assays?
Shiga toxin inh: -2.1; SARS PLP yeast: 4.6%; Cycloheximide cs: -8.5

Results for CCN(C(=O)Cn1c(=O)n(Cc2ccccc2)c(=O)c2ccccc21)c1cccc(C)c1 ?
Shiga toxin inh: -8.5; NS1 function inh: 6.4%; SARS PLP yeast: 4.8%; Cycloheximide cs: -1.2; Pf growth 48h: inconclusive; Pf growth 96h: 33.5%

Results for CCn1c(C)[n+](CCOC(C)=O)c2cc(Cl)c(Cl)cc21 ?
Shiga toxin inh: 4.7; NS1 function inh: 0.8%; SARS PLP yeast: 0.5%; Cycloheximide cs: -1.3; Pf growth 48h: 2.33µM*; Pf growth 96h: 34.4%

Results for O=C(NNC(=O)c1ccccc1[N+](=O)[O-])c1ccco1 ?
Shiga toxin inh: 13.0; SARS PLP yeast: 2.0%; Cycloheximide cs: 10.9; Pf growth 48h: 70.3%; Pf growth 96h: 0.0%

What do the screens show for `Cn1c(=O)c2c(-c3cccc(F)c3)c3c(nc2n(C)c1=O)-c1ccccc1C3O` (stereo not drawn)?
Shiga toxin inh: -14.2; NS1 function inh: 10.2%; SARS PLP yeast: 2.2%; Cycloheximide cs: -4.6; Pf growth 48h: 3.0%; Pf growth 96h: 57.9%

How did Cc1cc(/C=C/C(=O)O)c(C)n1-c1ccc(Cl)cc1 do in these assays?
Shiga toxin inh: -13.8; NS1 function inh: 8.6%; SARS PLP yeast: -0.7%; Cycloheximide cs: -1.5; Pf growth 48h: -26.1%[1.15 µM]; Pf growth 96h: -34.4%[1.15 µM]

What do the screens show for `O=C(COCc1cc(-c2cccs2)on1)NC1CCCCC1`?
Shiga toxin inh: -5.6; NS1 function inh: -11.6%; SARS PLP yeast: -3.9%; Cycloheximide cs: 7.3; Pf growth 48h: 13.5%; Pf growth 96h: 17.7%

What do the screens show for `Cc1ccccc1OCCSc1nc2ncnc(N)c2[nH]1`?
Shiga toxin inh: -9.0; NS1 function inh: -1.1%; SARS PLP yeast: -0.3%; Cycloheximide cs: 10.6; Pf growth 48h: 19.3%; Pf growth 96h: -20.0%

How did COc1ccc(C2C(C#N)=C(N)N3C(=C2C#N)Sc2ccccc23)cc1 (stereo not drawn) do in these assays?
Shiga toxin inh: 42.6; NS1 function inh: 0.2%; SARS PLP yeast: -15.5%; Cycloheximide cs: 20.2*; Pf growth 48h: 9.9%; Pf growth 96h: -3.9%

High-throughput results as filed in PubChem.
